RE007 growth inh: less growth of the S. pombe RE007 Vpr strain; actives 0.21% (n = 360,000); Potency, µM (titrated, usually from 92.2 µM), for inactives: at the highest dose activity change, negative = less growth, hits mostly inhibitors; S. pombe RE007 Vpr strain, BacTiter-Glo ATP luminescence, 24 h; active means well fitted falling curve with a large enough effect; inconclusive means small, poorly fitted or top-dose-only effect; inactive means no such curve, though single readings can be large or run the other way; further: potency means the concentration at half of the fitted maximal effect; nearly all actives have a fitted effect of over 50% in size
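Fission yeast strain RE007, carrying one chromosomally integrated HIV-1 vpr copy, was seeded at OD 0.01 in PMG+AL medium with 23 nL pinned compound. After 24 h at 30 °C and 99% humidity, viability was read by BacTiter-Glo luminescence.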
TbPYK inhibitor: blocks Trypanosoma brucei pyruvate kinase. actives 0.12% (n = 410,000). AID 624173. TbPYK enzyme, Kinase-Glo Plus ATP luminescence, 45 min. Potency, µM (series often up to 76.8 µM), without a hit: at the top dose activity, negative = inhibition, hits mostly inhibitors. Q57TT1; further: potency means the concentration at half of the fitted maximal effect; nearly all actives have a fitted effect of over 50% in size
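T. brucei PYK with substrate was exposed to pin-transferred compounds across a concentration series, then started with 130 uM ADP (final). After 45 min at room temperature, Kinase-Glo Plus luminescence was read, normalized and curve-fitted.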
Giardia FBPA inh: blocks Giardia fructose-bisphosphate aldolase activity; Potency, µM (titrated, usually from 59.6 µM), without a hit: at the highest dose activity, negative = inhibition, hits mostly inhibitors; actives 0.71% (n = 290,000); purified Giardia FBPA; AID 2451; further: potency means the concentration at half of the fitted maximal effect; nearly all actives have a fitted effect of over 55% in size
Target sequence (A8B2U2 whole entry, looked up): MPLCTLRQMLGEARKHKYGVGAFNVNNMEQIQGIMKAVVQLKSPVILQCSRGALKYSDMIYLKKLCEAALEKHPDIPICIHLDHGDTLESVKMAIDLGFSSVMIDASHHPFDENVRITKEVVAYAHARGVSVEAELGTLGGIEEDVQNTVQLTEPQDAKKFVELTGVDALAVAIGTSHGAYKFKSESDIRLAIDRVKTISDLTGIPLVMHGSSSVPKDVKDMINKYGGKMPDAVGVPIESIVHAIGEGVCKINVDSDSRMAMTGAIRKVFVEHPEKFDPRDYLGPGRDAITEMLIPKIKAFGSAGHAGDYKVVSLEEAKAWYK
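40 nM FBPA preincubated 10 min at RT with compound (up to 57.5 uM final), then substrate plus GAPDH/TPI/NAD/arsenate coupling and diaphorase/resazurin added. Fluorescence read after 20 min at RT, 525/598 nm.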
FMDV inh: blocks foot and mouth disease virus; FMDV antiviral cell-based qHTS; Potency, µM (top dose mostly 57.9 µM), for the others: top-dose activity change, negative = inhibition, hits mostly inhibitors; actives 1.2% (n = 410,000); AID 1159524; calls by dose curve; tested in HEK293T cells; further: read-out not given here; potency means the concentration at half of the fitted maximal effect; nearly all actives have a fitted effect of over 45% in size
HCMV inh: human cytomegalovirus inhibition; HFF cells, HCMV-luciferase reporter, 72 h; stronger effect = lower value; activity change, negative = inhibition, % at 57.5 µM; actives 4.5% (n = 410,000); in the data active means activity change below about -60%; inconclusive means no clear call, values can overlap the other calls; inactive means above about -39%
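Compounds were evaluated in HFFs infected with an HCMV luciferase reporter virus (MOI 1 PFU/cell). Luciferase in lysates collected 72 h post infection served as the replication measure.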
Sm TGR block: blocks Schistosoma mansoni thioredoxin glutathione reductase. actives 3% (n = 360,000). purified TGR, DTNB reduction, TNB absorbance 405 nm. Potency, µM (highest dose often 114 µM), without a hit: top-dose activity change, negative = inhibition, usual class: inhibitors. Q962Y6; further: potency means the concentration at half of the fitted maximal effect; nearly all actives have a fitted effect of over 60% in size
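First, TGR (20 nM dispensed) and NADPH were mixed with compound. Second, a 15 min room-temperature incubation followed. Third, further NADPH and then DTNB were added to start the reaction. Finally, TNB absorbance was monitored kinetically.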
Active calls of the source: *; ? = inconclusive; . = not tested or not shown; [ ] = remark or other dose. Most compounds without a hit are left out; they make up all but 7.7% or so of the library. Unless noted, the call rests on the fitted dose curve; in most records, active means well fitted curve in the direction sought with a large enough effect; inconclusive means small, poorly fitted or top-dose-only effect, or another doubt; inactive means no such curve, though single readings can be large; an effect the other way counts as inactive or inconclusive. On the % scale 0 is the no-effect control and ±100 the full control effect.

SMILES	RE007 growth inh	TbPYK inhibitor	Giardia FBPA inh	FMDV inh	HCMV inh	Sm TGR block
O=C1CC(c2ccco2)CC(O)=C1C=NCCN1CCNCC1 (stereo not given)	0%	1%	-15%	-14%	65	40µM*
Cc1ccc(-c2noc(-c3ccc(N4CCN(C)CC4)c([N+](=O)[O-])c3)n2)cc1	.	5%	.	20%	?	-5%
Cc1ncc2c(c1CNS(=O)(=O)N(C)C)CCN(C(=O)c1[nH]c3ccc(Cl)cc3c1C)C2	.	.	.	-21%	.	.
Cc1nn(C)c(C(=O)Sc2cccc(Cl)c2)c1[N+](=O)[O-]	-30%	1%	-1%	-18%	-5	1.4µM*
CCOc1ccc(/C=C2/SC(=S)N(CCC(=O)Nc3ccc(C(=O)O)cc3)C2=O)cc1	-10%	-5%	-5%	64%	6	4%
Cc1cc(NC(=O)COc2cccc([N+](=O)[O-])c2)no1	-3%	-7%	.	-16%	-26	45µM*
Cc1ccc2occ(CC(=O)Nc3ccc(Cl)c(C(F)(F)F)c3)c2c1	.	1%	.	-4%	-78*	30%
O=C(Nc1ccncc1)C1CCN(S(=O)(=O)c2cccc(C(F)(F)F)c2)CC1	-16%	5%	.	-11%	-29	-1%
O=[N+]([O-])c1cc(F)c(N2CCCC2)cc1N1CCNCC1	.	.	5%	.	.	-25%
O=C(NCc1ccncc1)c1cnn(-c2nccc(-c3cccs3)n2)c1C1CC1	.	.	.	-1%	.	.
CC(C)(C)S(=O)(=O)N1C[C@H]2CC(=O)C=C2[C@@H]1CCO	.	.	.	.	-15	.
CN1CCN(C(=O)CCN2C(=O)/C(=C\c3ccc(Cl)cc3Cl)SC2=S)CC1	-3%	-8%	26%	35µM*	-18	-13%
CCCCNC(=O)N1CCCN(c2ccc(C#N)cn2)CC1	5%	7%	3%	5%	-65*	6%
Fc1ccc(-c2nc(-c3cccs3)c(-c3cccs3)[nH]2)cc1	.	3%	.	0%	-25	-2%
COc1ccccc1OCCCn1cc(C(=O)c2ccco2)c2ccccc21	-18%	-6%	15%	-12%	166	1%
N#CC(c1cccc(C(F)(F)F)c1)(c1ncc(C(F)(F)F)cc1Cl)N1CCOCC1 (stereo not given)	6%	4%	-1%	-24%	-64*	4%
CC(C)(N)C(=O)N[C@@H](Cc1cnc[nH]1)C(=O)N[C@H](Cc1ccc2ccccc2c1)C(=O)N[C@H](Cc1ccccc1)C(=O)N[C@@H](CCCCN)C(N)=O	.	.	7%	.	.	.
O=C(Oc1ccccc1)N1CCC[C@@]2(CCN(c3ccncc3)C2)C1	.	3%	-1%	-6%	.	.
COC(=O)C1=C(c2ccc(OCc3ccccc3)cc2)C[C@@H]2CC[C@H]1N2C(=O)NCc1cccc(OC)c1	4%	7%	.	-6%	-67*	1%
O=C1[C@H](Oc2ccccc2)[C@@H](c2ccccc2)N1c1ccncc1	-16%	4%	.	16µM*	-6	.
CC1=C[C@]23OC(C)(C)C[C@@]2(C)C[C@H](C)C3=CC1=O	.	.	.	.	18	.
Cc1ccc(/C=C/C(=O)N2CC(=O)Nc3ccccc32)o1	1%	?	?	-8%	-13	8.9µM*
Cc1ccc2occ(/C=N/NC(=O)c3ccc(Cl)cc3)c(=O)c2c1	-4%	12%	11%	-17%	-65*	-8%
CO[C@@H]1COC(=O)CCC[C@@H](C)[C@H](OC)COC(=O)CCC[C@H]1C	.	.	-5%[12.9 µM]	.	.	.
CCCOC(=O)c1c(C)oc2c1cc(NS(=O)(=O)c1ccc(OCC)cc1)c1ccccc12	.	-14%	.	7%	-96*	-4%
SMILES	RE007 growth inh	TbPYK inhibitor	Giardia FBPA inh	FMDV inh	HCMV inh	Sm TGR block
Cc1cc(OCC(=O)Nc2nnc(C3CC3)s2)ccc1C(C)C	4%	1%	.	-20%	-15	5%
COc1ccccc1-c1ccnc(-n2ncc(C(=O)NCCc3cccnc3)c2C)n1	.	.	.	0%	.	.
CCCCCC#CC[C@@H](O)/C=C/C=C/C=C\[C@@H](O)CCCC(=O)O	.	.	3%	.	.	.
Cc1cc(C)n(CC(=O)NNC(=O)CCCOc2ccc(Cl)c(C)c2)n1	-6%	-3%	19%	-24%	5	-20%
CCCCc1nn2c(=O)cc(COC(=O)c3ccccc3NC(=O)c3cccs3)nc2s1	.	0%	.	-1%	17	5%
C/C(CC(=O)N1CCN(C=O)CC1)=N\NC(=O)c1ccc(Cl)cc1	?	-16%	-11%	-7%	-4	0%
CC(C)[C@H](NC(=O)[C@@H]1CSC2c3ccccc3C(=O)N21)C(=O)NCc1ccco1 (stereo not given in full)	9%	-1%	-7%	1%	-20	45µM*
CC(C)C[C@H]1COc2cc(Br)ccc2S(=O)(=O)N1Cc1ccc(F)cc1F	.	.	.	.	38	.
Cn1c(=O)n(C)c2cc3[nH]cnc3cc21	10%	2%	-21%	6%	76	5%
CCOc1cccc2cc(-c3nnc(Nc4ccc(F)c(Cl)c4)s3)c(=O)oc12	.	1%	.	6%	-13	-2%
O=C(O)c1ccc(Nc2cc(Cl)c3nonc3c2[N+](=O)[O-])cc1	0%	-5%	-13%	40µM*	3	0.32µM*
CCCCOc1ccc(-c2nonc2NC(=O)c2ccco2)cc1	.	2%	.	-12%	-12	-3%
COc1ccc2cc([C@H](C)CO)ccc2c1	.	.	.	13%	.	.
O=C(CN(c1ccccc1Cl)S(=O)(=O)c1ccccc1)N/N=C/c1ccccc1C(=O)O	6%	-6%	1%	7%	-63*	-1%
CC(C)COc1ccc(C(=O)CCN2CCCCC2)cc1	?	-7%	-1%	-12%	7	0.35µM*
CCOCCn1ccc2c(OCC(=O)Nc3ccc(OC(F)(F)F)cc3)cccc2c1=O	.	-8%	.	-25%	-2	8%
O=S(=O)(O)Sc1ccccc1	-9%	-14%	.	-12%	-87*	.
Cc1sc2ccccc2[n+]1CCC(C)S(=O)(=O)[O-] (stereo not given)	-11%	-11%	-10%	3%	8	2µM*
CCC(Sc1ccc2nnc(-c3ccc(F)cc3)n2n1)C(=O)OC (stereo not given)	12%	-17%	1%	0%	-93*	-12%
O=C(CN1CCN(c2ccc(O)cc2)CC1)Nc1ccccc1C(=O)NCCc1ccccc1	-8%	28µM*	.	-20%	-61*	40µM*
O=C(Nc1ccc(F)cc1)C1C(c2ccccc2)C1(Cl)Cl (stereo not given)	-36%	-15%	-7%	?	-68*	7%

Assay outcomes from PubChem BioAssay.
